Where “and” joins values, the source holds several entries; their conditions need not be identical. Equal values may be shown once. The whole screen tested about 340,000 compounds, of which about 12,000 (3.5%) were called active. Inconclusive results (about 18%) are left out. Calls come from the whole dose curve; as a rule, active = well fitted inhibition curve with a large enough effect; inconclusive = small, poorly fitted or top-dose-only effect, or another doubt; inactive = no such curve, though single readings can be large or run the other way. The list comes from a sample in which actives are over-represented; it also holds similar structures and randomly drawn compounds. A structure can be active in one record and inactive in another.
Assay: qHTS Assay for Inhibitors of Hepatitis C Virus (HCV)
Conditions: Huh7.5.1 HCVcc-Cre infection, luciferase reporter, 44 h; series mostly up to 41.8 µM; activity change, negative = inhibition: at the top concentration
Procedure, shortened: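 Compounds are dispensed onto cells plated 4 h earlier at 1,000 per well, with HCVcc-Cre virus (about 0.5 moi) added next. Following 44 h of culture, luminescent signal is measured for 15 sec after 15 min with substrate at room temperature.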
% is set by controls: 0 for no effect and ±100 for the full control effect; potency is the fitted concentration of half-maximal effect.

SMILES	Potency	activity change, negative = inhibition
Clc1ccc(CN2CCN(/N=C/c3cccnc3)CC2)cc1		-3.56% (inactive)
C[C@H]1CN([C@@H](C)CO)C(=O)Cc2cc(NS(C)(=O)=O)ccc2O[C@@H]1CN(C)CC1CC1		15.9% (inactive)
O=C(CC1SC(N2CCOCC2)=NC1=O)Nc1ccccc1F (stereo not given)		3.09% (inactive)
CC(=O)Nc1ccc(-c2nc3ccccc3o2)cc1		-1.93% (inactive)
COc1cc(OC)cc(C(=O)NCC(=O)OCc2csc(-c3ccccc3)n2)c1		-13.4% (inactive)
COc1ccc(C(=O)Nc2nc(-c3ccc(S(=O)(=O)N4CCOCC4)cc3)cs2)cc1	35.5 µM (active)	
CCOC(=O)c1cc(-c2ccccc2C)n(Cc2cc(C)no2)n1		-15.8% (inactive)
O=C(NCCN1CCOCC1)c1cccc(S(=O)(=O)Nc2ccc(F)cc2)c1		3.15% (inactive)
CSCCC(NC(=O)COc1ccccc1)C(=O)N(C)CC(=O)Nc1ccc(C)cc1 (stereo not given)		-7.96% (inactive)
CC1CCCCC1NC(=O)Cn1cnc2c1c(=O)n(C)c(=O)n2C (stereo not given)		-3.41% (inactive)
Clc1c(OCCCn2ccnc2)ccc2ccccc12	14.1 µM (active)	
CCOC(=O)c1csc(NC(=O)c2ccc(S(=O)(=O)N3CCCC3)cc2)n1		-8.37% (inactive)
O=C(COC(=O)c1ccco1)Nc1ccc(Cl)cn1		7.08% (inactive)
O=C(NC(=S)Nc1ccc(S(=O)(=O)N2CCOCC2)cc1)c1ccccc1[N+](=O)[O-]		4.14% (inactive)
COC(=O)c1ccc(NCC(=O)c2ccccc2)cc1		-4.54% (inactive)
COc1ccc(NS(=O)(=O)c2ccc(C)c(C(=O)NCC(c3cccs3)N3CCOCC3)c2)cc1 (stereo not given)		8.78% (inactive)
CC(=O)Nc1ccc(NC(=O)C(C)OC(=O)c2ccccc2C(=O)c2ccc(Cl)c([N+](=O)[O-])c2)cc1 (stereo not given)	11.2 µM (active)	
Cn1cccc1C(=O)Nc1nccs1		-12.1% (inactive)
CC(OC(=O)CNC(=O)c1cccc(F)c1)C(=O)NC1CCCCC1C (stereo not given)		-18.8% (inactive)
OCC(O)C1OCOC(C(O)CO)C1O (stereo not given)		9.97% (inactive)
CSc1ncc(Cl)c(C(=O)Nc2cc(C)ccc2C)n1		12% (inactive)
CN(C)CCCN(C(=O)c1ccc(S(=O)(=O)N2CCCCCC2)cc1)c1nc2cc3c(cc2s1)OCCO3		-25.6% (inactive)
CC1(C)CC(=O)C=C(c2ccc(Cl)c(C(F)(F)F)c2)C1		9.91% (inactive)
CC1=C(C(=O)OCc2ccccc2)C(c2ccc(C(F)(F)F)cc2)NC(=O)N1CCCCCC(=O)O (stereo not given)		14% (inactive)
O=C(CSc1n[nH]c(-c2cccs2)n1)N1CCCCC1		-15% (inactive)
CCOc1cc2[nH]c(=S)n(Cc3ccc(C(=O)NCCOC)cc3)c(=O)c2cc1OCC		-16.6% (inactive)
CCCCN1CC(CO)Oc2cccc(F)c2S1(=O)=O (stereo not given)		-3.74% (inactive)

SMILES	Potency	activity change, negative = inhibition
c1c2c(cc3sc(N4CCCCC4)nc13)OCCO2		-2.95% (inactive)
O=C(COc1ccc([N+](=O)[O-])cc1Cl)Nc1ccc2[nH]c(=O)[nH]c2c1		1.57% (inactive)
O=C(c1cc(-c2ccc(Cl)cc2)on1)N1CCN(c2ccccc2)CC1		14.7% (inactive)
Cc1cc(C)c2nc(N3CCCC3)c(C#N)cc2c1		-18% (inactive)
CCOC(=O)/C(=N\Nc1ccccc1[N+](=O)[O-])c1csc(Nc2ccccc2)n1	5.01 µM (active)	
CCCOc1ccc(C2c3c(oc4cc(C)c(C)cc4c3=O)C(=O)N2CCCN2CCOCC2)cc1 (stereo not given)		-7.54% (inactive)
CCCCn1c(N)c(N(CC(C)C)C(=O)c2cccc(S(=O)(=O)N3CC(C)OC(C)C3)c2)c(=O)[nH]c1=O (stereo not given)		-10.1% (inactive)
O=C(CSc1nnc(N2CCOCC2)n1-c1cccc(F)c1)N1CCN(c2ccccn2)CC1		2.86% (inactive)
Cc1ccc2nc(Nc3ccccc3O)nc(-c3ccccc3)c2c1		10.8% (inactive)
CCCCN(C(=O)C(CCSC)N1C(=O)c2ccccc2C1=O)c1c(N)n(CCC)c(=O)[nH]c1=O (stereo not given)		15.1% (inactive)
COc1cc(CC(=O)NCc2cccs2)cc(OC)c1OC		14.3% (inactive)
COc1cccc(N(C(=O)C2COc3ccccc3O2)C(C(=O)NC2CCCCC2)c2ccc(O)cc2)c1 (stereo not given)		-7.1% (inactive)
COc1cc(NC(=S)NCc2ccco2)c(OC)cc1Cl		-10.1% (inactive)
O=c1c2ccccc2nc2n1C(CSCc1cccc(C(F)(F)F)c1)CS2 (stereo not given)	10 µM (active)	
CC(NC(=O)c1ccccc1)C(=O)OCC(=O)Nc1cccc(S(=O)(=O)N2CCCC2)c1 (stereo not given)		11.6% (inactive)
CCN(CC)S(=O)(=O)c1ccc(N2CCCC2)c(NC(=O)c2ccc([N+](=O)[O-])o2)c1	10 µM (active)	
CCCC(=O)NC(C)C(c1cccs1)N1CCN(c2ccccc2)CC1 (stereo not given)		-14.3% (inactive)
O=C(Nc1ccncc1)c1ccc(Cl)c([N+](=O)[O-])c1		-0.941% (inactive)
COc1ccc(OC)c(Nc2nc3ccccc3n3cnnc23)c1	10 µM (active)	
CCOc1ccc(C(=O)Nc2cc(OC)ccc2OC)cc1	8.91 µM (active)	
COCCN(Cc1cc2cc3c(cc2nc1Cl)OCO3)C(=O)c1cccc(C)c1	12.6 µM (active)	
CC1(C)Cc2ccccc2/C(=C/C(=O)c2ccccc2)N1	14.1 µM (active)	
CC(C)(C)OC(=O)C[C@@H]1C/C=C\C[C@@H](CC(=O)N[C@H](CO)Cc2ccccc2)C(=O)NC[C@@H](c2ccccc2)OC1=O		2.19% (inactive)
COc1cccc(N2CCN(CC(=O)Nc3ccnn3C3CCCC3)CC2)c1	10 µM (active)	
CN(CC(=O)Nc1ccc(OC(F)(F)F)cc1)C(=O)C1CCC1		-16.3% (inactive)
COc1ccc(C)cc1NC(=O)CN1c2cccc3cccc(c23)S1(=O)=O		-27% (inactive)
C[C@H](O)[C@@H]1C(=O)N2CCc3ccc(N4CCOCC4)cc3[C@@H]2C[C@@H]1N(C)C(=O)C(C)(C)C		-22.9% [at 8.37 µM] (inactive)

SMILES	Potency	activity change, negative = inhibition
Cc1cc(C)c(S(=O)(=O)n2cc(C(C)C(N)C(=O)O)c3ccccc32)c(C)c1 (stereo not given)		20.4% (inactive)
O=S(=O)(Nc1ncnc2sccc12)c1cccc(F)c1		22.3% (inactive)
COc1ccc(N2CCN(C(=O)CNC(=O)c3ccc(Br)o3)CC2)cc1		12.5% (inactive)
Cc1cccc(N2O[C@H]3C=CC2CCCC3)n1	25.1 µM (active)	
CCC(=O)Nc1ccc(C(=O)N2CCN(C(=O)c3ccco3)CC2)cc1		-5.83% (inactive)
CCN(CC)CCNC(=O)c1cc(S(C)(=O)=O)ccc1OC	inactive and 35.5 µM (active)	
O=C1c2ccccc2C(=O)C1c1ccccc1F		-1.17% (inactive)
O=C(NCC(c1ccco1)N1CCc2ccccc2C1)c1ccccc1Cl (stereo not given)		-11.9% (inactive)
COc1ccc(S(=O)(=O)N2CCOCC2)cc1NC(=O)CSc1nnc(NC2CC2)s1		6.7% (inactive)
CC1(C)C[C@H]2C3=CCC4[C@@]5(C)CC[C@H](O)[C@](C)(CO)C5CC[C@@]4(C)[C@]3(C)C[C@@H](O)[C@@]2(CO)[C@@H](O)[C@@H]1O (stereo not given in full)		8.47% (inactive)
COc1ccc(CCNc2nc3ccc(C)cc3n3cnnc23)cc1OC		-4.98% (inactive)
O=C(Nc1cc2c3c(c1)CC(=O)N3CCC2)c1ccccc1F		-15% (inactive)
CN(C)CCCNC(=O)c1ccc2[nH]c3ccccc3c2c1		7.15% (inactive)
Cc1nc(N=C(N)N)nc2c(C)cccc12	14.1 µM (active)	
Cc1ccc(NC(=O)C/C(N)=N/O)cc1Cl		-10.7% (inactive)
COc1ccc(-n2nc3c(N4CCC(C(=O)NCc5ccccc5)CC4)nnc(C)c3c2C)cc1		-12.4% (inactive)
CC(=O)c1c(C)[nH]c(C(=O)COC(=O)c2cccs2)c1C		2.01% (inactive)
COc1ccc(NC(=O)C2=NNC(=O)CC2)cc1S(=O)(=O)N1CCCCC1		10.7% (inactive)
CC(C)(c1ccccc1)c1ccc(OCCN)cc1		-16.6% (inactive)
Cc1cc(C(C)(C)C)n2nc(C)c(-c3ccccc3)c2n1		9.38% (inactive)
CCOc1cccc2cc(C(=O)OCC(=O)Nc3c(C)cccc3CC)c(=O)oc12		7.95% (inactive)
CCN1CCN(CCNC(=O)c2ccc3c(c2)NC(=O)/C(=C\c2ccc(OC)c(OC)c2)S3)CC1	31.6 µM (active)	
O=C(CSc1nccn1-c1cccc(F)c1)NC1CCCC1		-6.21% (inactive)
O=C(Nc1ccccc1C(=O)N1CCOCC1)c1ccc(CSc2ccccc2)cc1		-26% (inactive)
C=CC[C@H](CC(=O)OC(C)(C)C)C(=O)OC[C@H]1CCCN1C(=O)[C@H](CC=C)CC(=O)N(CCO)Cc1ccccc1		-2.88% (inactive)
COc1cccc(-n2c(SCC(=O)NC3CCS(=O)(=O)C3)nc3ccccc3c2=O)c1 (stereo not given)		21.3% (inactive)
Cc1cccc(NC(=O)c2cccnc2Cl)n1		-2.06% (inactive)

SMILES	Potency	activity change, negative = inhibition
Cc1ccc(S(=O)(=O)CC(=O)Nc2sc(C)c(C)c2C(N)=O)cc1		14.2% (inactive)
O=C(CCN1C(=O)c2ccccc2C1=O)NCCCn1ccnc1		21.1% (inactive)
Cc1ccc(CN2CC(C(=O)N3CCN(S(=O)(=O)c4ccccc4)CC3)CC2=O)cc1 (stereo not given)		1.97% (inactive)
Cc1ccc(Cl)cc1N1CCN(C(=O)c2cccc3c(=O)c(C)c(-c4ccccc4)oc23)CC1	10 µM (active)	
CCOC(=O)c1ccccc1OC(=O)Oc1ccccc1C(=O)OCC		-20.5% (inactive)
O=C(COC(=O)C1(c2ccc(F)cc2)CCCC1)N1CCNC1=O		4.76% (inactive)
CCOC(=O)CCCNC(=O)CN1C(=O)NC(CCc2ccccc2)C1=O (stereo not given)		12.1% (inactive)
Cc1c(O)c(C)c2c(c1O)C(=O)C[C@@H](c1ccccc1)O2		-1.63% (inactive)
NN=C(NN=Cc1ccccc1)c1ccccc1		4.38% (inactive)
O=C(NCC1CCCO1)c1cc(-c2ccccc2)nc2ccccc12 (stereo not given)		-9.2% (inactive)
COC(=O)c1sc(NC(=O)c2csc3c2CCCC3)nc1C	11.2 µM (active)	
Nc1cc(=O)n(Cc2ccccc2)c(=O)n1Cc1ccccc1		19.8% (inactive)
O=C(NCCN1CCOCC1)c1cc(-c2cccs2)nc2ccccc12		12.8% (inactive)
CC(C=Cc1ccccc1)=NNS(=O)(=O)c1ccc([N+](=O)[O-])cc1		-8.84% (inactive)
CC(=O)CC(CC(=O)NC1CCCCC1)c1ccccc1 (stereo not given)		4.7% (inactive)
CN[C@H](C(=O)NC[C@H]1O[C@@H](n2cnc3c(N)ncnc32)[C@H](O)[C@@H]1O)[C@@H](C)OCc1ccccc1		49.9% (inactive)
CCn1c(COc2ccc(OC)cc2)nnc1SCC(=O)Nc1cc(OC)ccc1OC	1.26 µM (active)	
CNc1nc(Nc2ccc(C)c(Cl)c2)nc(N)c1[N+](=O)[O-]	11.2 µM (active)	
Clc1ccc(Nc2ccc3ccccc3n2)cc1		-14.2% (inactive)
Cc1cc(C)n2nc(C(=O)OCC(=O)N(C)CC(=O)Nc3ccc(F)cc3)nc2n1		-0.618% (inactive)
COc1ccc([N+](=O)[O-])cc1-c1nc2ccccc2nc1-c1ccccc1		-2.01% (inactive)
CC1CCCCC12NC(=O)N(CC(=O)Nc1ccc(S(=O)(=O)Nc3ncccn3)cc1)C2=O (stereo not given)		26.4% (inactive)
Cc1ccccc1-n1nnc2c(=O)oc3ccccc3c21	35.5 µM (active)	
CC(NC(=O)COC(=O)Cn1cc(C(F)(F)F)ccc1=O)c1ccccc1 (stereo not given)		15.9% (inactive)
